Results filed as inconclusive are left out. Active and inactive are the calls of the source. Unless noted, calls follow the shape of the dose curve; as a rule, active = well fitted curve in the direction sought with a large enough effect in the repeat runs; inconclusive = weak or mixed curves; inactive = no such curve, though single readings can be large; an effect the other way counts as inactive or inconclusive.
How the values were obtained:
[1] = qHTS assay to identify small molecule agonists of the estrogen receptor alpha (ER-alpha) signaling pathway in the presence of an antagonist - cell viability counter screen (AID 1259386); also: series mostly up to about 92 µM; nearly all actives have a fitted effect of over 30% in size
In short: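 Compounds tested at 15 concentrations for 22 h at 37C alongside 10.0nM (final) ICI-182,780 antagonist, in VM7Luc4E2 cells grown in phenol red-free, charcoal-stripped medium. Viability read by CellTiter-Fluor fluorescence after 1 h reagent incubation.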

[2] = biological target: Progesterone receptor (Homo sapiens) (UniProt P06401); test: qHTS assay to identify small molecule agonists of the progesterone receptor (PR) signaling pathway (AID 1346784; calls by dose curve; also: nearly all actives have a fitted effect of over 30% in size)
Sequence of Progesterone receptor (Homo sapiens) (P06401 whole entry, looked up): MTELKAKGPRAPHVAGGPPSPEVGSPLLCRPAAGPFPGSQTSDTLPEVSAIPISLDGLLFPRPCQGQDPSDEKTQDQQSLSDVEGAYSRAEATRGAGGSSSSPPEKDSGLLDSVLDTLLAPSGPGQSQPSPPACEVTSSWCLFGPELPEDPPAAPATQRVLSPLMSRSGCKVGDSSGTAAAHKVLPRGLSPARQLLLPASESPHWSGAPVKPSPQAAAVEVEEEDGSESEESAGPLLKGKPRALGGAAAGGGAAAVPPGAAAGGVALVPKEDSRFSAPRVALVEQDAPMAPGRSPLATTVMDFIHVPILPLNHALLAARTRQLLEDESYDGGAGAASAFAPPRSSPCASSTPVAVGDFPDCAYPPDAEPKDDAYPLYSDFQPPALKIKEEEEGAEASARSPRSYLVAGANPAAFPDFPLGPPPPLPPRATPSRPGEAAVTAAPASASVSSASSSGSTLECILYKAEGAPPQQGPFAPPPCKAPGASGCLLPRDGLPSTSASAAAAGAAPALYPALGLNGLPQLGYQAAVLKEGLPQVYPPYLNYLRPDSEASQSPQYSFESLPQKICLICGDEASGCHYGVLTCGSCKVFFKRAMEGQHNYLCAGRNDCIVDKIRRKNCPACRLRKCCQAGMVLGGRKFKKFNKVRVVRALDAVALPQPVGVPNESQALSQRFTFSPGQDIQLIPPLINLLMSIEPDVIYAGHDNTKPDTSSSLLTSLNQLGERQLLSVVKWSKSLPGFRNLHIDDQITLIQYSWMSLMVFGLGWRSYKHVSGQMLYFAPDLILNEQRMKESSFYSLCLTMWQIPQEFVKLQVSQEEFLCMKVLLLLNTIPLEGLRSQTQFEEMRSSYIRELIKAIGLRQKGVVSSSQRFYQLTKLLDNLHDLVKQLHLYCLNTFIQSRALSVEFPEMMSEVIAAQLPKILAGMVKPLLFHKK
In short: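 HEK 293T PR-UAS-bla reporter cells, 2% charcoal-stripped FBS; 6 hr settle at 37C/5% CO2, compound (DMSO) 16 hr, LiveBLAzer B/G FRET substrate 2 hr RT, fluorescence intensity read.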

[3] = biological target: Progesterone receptor (Homo sapiens) (UniProt P06401); test: qHTS assay to identify small molecule antagonists of the progesterone receptor (PR) signaling pathway (AID 1346795; active = well fitted inhibition curve with a large enough effect in the signal ratio in the repeat runs, not every such curve was filed as active; the % refers to the signal ratio)
In short: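 Beta-lactamase reporter, HEK293T PR-UAS-bla line; 2% charcoal-stripped FBS; 6 hr pre-incubation, 37C/5% CO2. Compound + R5020 1 nM final, 16 hr. LiveBLAzer B/G FRET substrate, 2 hr RT; fluorescence intensity read.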

[4] = qHTS assay to identify small molecule antagonists of the progesterone receptor (PR) signaling pathway - cell viability counter screen (AID 1346798); also: series mostly up to about 92 µM; nearly all actives have a fitted effect of over 50% in size
In short: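 Luminescence readout (CellTiter-Glo, 30 min, RT) of viability in PR-UAS-bla HEK293T cells exposed to compound and R5020 agonist for 16 hr at 37C, 5% CO2; run in the same wells as the beta-lactamase reporter read.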

[5] = qHTS assay to identify small molecule agonists of the progesterone receptor (PR) signaling pathway - cell viability counter screen (AID 1346799; calls by dose curve; also: nearly all actives have a fitted effect of over 45% in size)
In short: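 HEK293T PR-UAS-bla, 3,000 cells/well, 2% charcoal-stripped FBS; 6 h settle, compound 16 h at 37C/5% CO2; LiveBLAzer 2 h RT, then CellTiter-Glo 30 min RT, luminescence read.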

[6] = qHTS assay to identify small molecule antagonists of the TGF-beta/Smad signaling pathway - cell viability counter screen (AID 1346824); also: nearly all actives have a fitted effect of over 50% in size
In short: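 SBE-bla HEK 293T cells, incubated overnight, then compound plus 0.25 ng/mL TGF-beta1 (stock added) for 5 hr at 37 C. Viability was read in the same wells by CellTiter-Glo luminescence after 30 min at room temperature.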

[7] = qHTS assay to identify small molecule agonists of the TGF-beta/Smad signaling pathway - cell viability counter screen (AID 1346829); also: top concentration of the series differs between compounds; nearly all actives have a fitted effect of over 45% in size
In short: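 Tox21 qHTS format: SBE-bla HEK 293T cells treated with DMSO-dissolved compounds for 5 hr; CellTiter-Glo luminescence after 30 min at room temperature.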

[8] = qHTS assay to identify small molecule agonists of the TGF-beta/Smad signaling pathway (AID 1346859; active = well fitted activation curve with a large enough effect in the signal ratio in the repeat runs, not every such curve was filed as active; the % refers to the signal ratio; also: series mostly up to about 77 µM)
In short: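 Read-out: fluorescence at 460 and 530 nm (405 nm excitation) after a 2 hr room-temperature incubation with beta-lactamase FRET substrate. SBE-bla HEK 293T cells had been treated with test compounds for 5 hr at 37 C.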

[9] = biological target: Thyrotropin-releasing hormone receptor (Homo sapiens) (UniProt P34981); test: qHTS assay to identify small molecule agonists of the thyrotropin-releasing hormone receptor (TRHR) signaling pathway (AID 1346891; calls by dose curve;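 also: HEK293 cells expressing TRHR with calcium dye readout; series mostly up to about 58 µM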)
Sequence of Thyrotropin-releasing hormone receptor (Homo sapiens) (P34981 whole entry, looked up): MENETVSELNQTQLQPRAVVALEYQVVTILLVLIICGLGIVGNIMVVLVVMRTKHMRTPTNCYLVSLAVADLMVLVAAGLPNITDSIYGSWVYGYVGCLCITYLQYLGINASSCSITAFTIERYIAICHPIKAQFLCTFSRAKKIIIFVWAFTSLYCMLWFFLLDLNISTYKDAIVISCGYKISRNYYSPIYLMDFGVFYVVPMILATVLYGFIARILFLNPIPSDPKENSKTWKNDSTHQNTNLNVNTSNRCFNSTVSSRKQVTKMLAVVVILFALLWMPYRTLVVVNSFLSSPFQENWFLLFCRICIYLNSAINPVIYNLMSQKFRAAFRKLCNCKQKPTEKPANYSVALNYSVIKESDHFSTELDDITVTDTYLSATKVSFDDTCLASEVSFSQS
In short: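 HEK293/TRHR cells, 1500 per well, 18 h 37 °C; Ca dye 2 h 37 °C; pin-tool compound addition (agonist mode); kinetic fluorescence 3 min, 1 s reads; 15 concentrations, triplicate.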

[10] = Human pregnane X receptor (PXR) small molecule agonists, qHTS cell viability counter screen (AID 1346977); also: nearly all actives have a fitted effect of over 50% in size
In short: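 Fluorescence read-out (CellTiter-Fluor) of viability in PXR-Luc HepG2 cells, multiplexed with the luciferase agonist read. Compounds in DMSO added after 5hr plating; 24hr total exposure at 37C, 5% CO2.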

[11] = Caspase-3/7 induction in HepG2 cells by small molecules, qHTS assay (AID 1346978); also: nearly all actives have a fitted effect of over 15% in size
In short: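 Wild-type HepG2 cells, 2,000/well, settled 5 hr at 37 C and 5% CO2, then compound-treated for 17 hr; caspase-3/7 activity read by luminescent Caspase-Glo 3/7 after 30 min at room temperature.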

[12] = Caspase-3/7 induction in CHO-K1 cells by small molecules, qHTS cell viability counter screen (AID 1346979); also: nearly all actives have a fitted effect of over 35% in size
In short: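 CHO-K1 wt, 1,500 cells/well; 5hr pre-incubation 37C/5% CO2; compound pin transfer (DMSO); 16hr exposure; CellTiter-Fluor added, 1hr, fluorescence read.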

[13] = Caspase-3/7 induction in CHO-K1 cells by small molecules, qHTS assay (AID 1346980); also: nearly all actives have a fitted effect of over 15% in size
In short: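 Wild-type CHO-K1 cells exposed to compounds for 17hr at 37 C, 5% CO2. Caspase-3/7 activity then measured by Caspase-Glo 3/7 luminescence after 30min at room temperature.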

[14] = Caspase-3/7 induction in HepG2 cells by small molecules, qHTS cell viability counter screen (AID 1346981); also: series mostly up to about 92 µM; nearly all actives have a fitted effect of over 30% in size
In short: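 CellTiter-Fluor fluorescence measured viability in the same wells used for Caspase-Glo 3/7. HepG2 (wild type) at 2,000 cells/well were pre-incubated 5 hr, dosed, and given reagent at 16 hr, with 1 hr further at 37C.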

[15] = biological target: Acetylcholinesterase (Homo sapiens) (UniProt P22303); test: Acetylcholinesterase (AChE) small molecule antagonists: colormetric cell-based qHTS assay (AID 1347395; calls by dose curve; also: nearly all actives have a fitted effect of over 30% in size; also: potency is read from the fitted curve at half-maximal effect)
Sequence of Acetylcholinesterase (Homo sapiens) (P22303 whole entry, looked up): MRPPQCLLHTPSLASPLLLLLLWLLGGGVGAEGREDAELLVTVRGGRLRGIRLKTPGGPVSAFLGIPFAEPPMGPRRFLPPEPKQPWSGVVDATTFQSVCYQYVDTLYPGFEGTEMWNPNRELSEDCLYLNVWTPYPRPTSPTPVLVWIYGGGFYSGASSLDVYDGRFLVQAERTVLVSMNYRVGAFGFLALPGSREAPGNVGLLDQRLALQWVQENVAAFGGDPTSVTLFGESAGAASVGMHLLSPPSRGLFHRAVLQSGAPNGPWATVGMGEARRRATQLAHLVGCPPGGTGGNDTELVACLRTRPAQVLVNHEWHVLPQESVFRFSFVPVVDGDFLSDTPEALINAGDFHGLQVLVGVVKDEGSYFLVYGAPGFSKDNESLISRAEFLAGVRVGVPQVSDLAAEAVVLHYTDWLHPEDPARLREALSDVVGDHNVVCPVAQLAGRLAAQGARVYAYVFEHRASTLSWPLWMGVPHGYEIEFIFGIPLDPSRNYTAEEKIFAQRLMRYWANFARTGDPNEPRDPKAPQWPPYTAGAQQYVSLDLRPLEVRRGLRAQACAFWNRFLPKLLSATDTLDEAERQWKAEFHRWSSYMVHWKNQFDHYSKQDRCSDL
In short: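 SH-SY5Y cells; cpd 30 min 37 C; + DTNB/acetylthiocholine, 90 min 37 C; colorimetric thiocholine read; qHTS.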

[16] = biological target: Nuclear receptor subfamily 1 group I member 2 (Homo sapiens) (UniProt O75469); test: Human pregnane X receptor (PXR) small molecule agonists, qHTS assay (AID 1346982); also: nearly all actives have a fitted effect of over 35% in size; also: potency is read from the fitted curve at half-maximal effect
Sequence of Nuclear receptor subfamily 1 group I member 2 (Homo sapiens) (O75469 whole entry, looked up): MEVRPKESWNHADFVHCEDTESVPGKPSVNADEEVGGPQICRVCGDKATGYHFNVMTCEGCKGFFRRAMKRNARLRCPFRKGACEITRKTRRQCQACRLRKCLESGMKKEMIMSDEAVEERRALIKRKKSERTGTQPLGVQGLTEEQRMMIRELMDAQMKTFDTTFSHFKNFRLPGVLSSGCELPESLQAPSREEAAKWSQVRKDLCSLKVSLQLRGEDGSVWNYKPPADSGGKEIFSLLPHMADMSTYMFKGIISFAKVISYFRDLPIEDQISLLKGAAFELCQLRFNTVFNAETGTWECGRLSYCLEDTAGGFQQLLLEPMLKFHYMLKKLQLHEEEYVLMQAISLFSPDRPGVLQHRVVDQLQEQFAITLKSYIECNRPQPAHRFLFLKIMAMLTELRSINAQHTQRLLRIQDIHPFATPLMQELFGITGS
In short: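 Agonist mode: luminescence from ONE-Glo after 24 h compound exposure at 37C in HepG2 cells carrying hPXR-responsive CYP3A4 luciferase, plated in charcoal-stripped serum medium 5 h beforehand.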

[17] = biological target: Thyrotropin-releasing hormone receptor (Homo sapiens) (UniProt P34981); test: qHTS assay to identify small molecule antagonists of the thyrotropin-releasing hormone receptor (TRHR) signaling pathway (AID 1346877; active = well fitted inhibition curve with a large enough effect in the repeat runs, not every such curve was filed as active; also: series mostly up to about 51 µM)
In short: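 Antagonist mode: after a 5 min room-temperature compound exposure, cells were stimulated with 1 nM (final) TRH. Dye-loaded TRHR-HEK293 cells were used, and calcium-dependent fluorescence was followed for 3 min, with 15-point titrations run in triplicate.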

[18] = biological target: Nuclear receptor subfamily 1 group I member 2 (Rattus norvegicus) (UniProt Q9R1A7); test: Rat pregnane X receptor (rPXR) activation by small molecules, qHTS assay (AID 1346983); details: rPXR luciferase reporter cells, One-Glo luminescence, 24 h; max activation: active compounds read high; also: nearly all actives have a fitted effect of over 20% in size
Sequence of Nuclear receptor subfamily 1 group I member 2 (Rattus norvegicus) (Q9R1A7 whole entry, looked up): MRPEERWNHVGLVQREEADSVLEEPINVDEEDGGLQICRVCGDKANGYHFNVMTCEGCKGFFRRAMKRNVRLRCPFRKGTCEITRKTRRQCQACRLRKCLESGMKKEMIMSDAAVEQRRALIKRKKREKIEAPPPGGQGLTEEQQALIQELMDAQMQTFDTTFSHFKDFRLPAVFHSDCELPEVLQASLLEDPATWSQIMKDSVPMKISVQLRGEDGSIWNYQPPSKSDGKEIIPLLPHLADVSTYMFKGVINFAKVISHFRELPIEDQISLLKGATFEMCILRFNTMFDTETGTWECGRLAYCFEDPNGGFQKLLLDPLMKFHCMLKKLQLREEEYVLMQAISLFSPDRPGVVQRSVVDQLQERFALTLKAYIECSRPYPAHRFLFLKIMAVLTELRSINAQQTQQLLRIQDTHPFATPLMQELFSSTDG
In short: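 Cell-based rPXR activation assay: rPXR cells, 2,000 per well, rested 5hr at 37 C, then exposed to compounds in DMSO for 24 hr at 37 C. Luciferase activity read by One-Glo luminescence after 30 min at room temperature.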

[19] = biological target: Nuclear receptor subfamily 1 group I member 2 (Homo sapiens) (UniProt O75469); test: CYP3A4 induction through human pregnane X receptor (PXR) by small molecules, qHTS assay (AID 1346984); also: nearly all actives have a fitted effect of over 40% in size
In short: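 Read-out is luminescence after One-Glo addition, following a 3 hr, 37C incubation with Luciferin-IPA CYP3A4 substrate (3uM final). Before that, compounds were on DPX-2 cells (HepG2 co-transfected with PXR element plus CYP3A4-promoter luciferase) for 24 hr at 37C.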

[20] = biological target: Nuclear receptor subfamily 1 group I member 2 (Homo sapiens) (UniProt O75469); test: Human pregnane X receptor (PXR) activation by small molecules, qHTS assay (AID 1346985); also: nearly all actives have a fitted effect of over 40% in size
In short: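 DPX-2 cells (HepG2 co-transfected with a PXR response element and a CYP3A4-promoter luciferase construct) were seeded at 2,000 per well, rested 5 hr at 37C, then exposed to DMSO-dissolved compounds for 24 hr. Activation was read as luciferase luminescence.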
% is scaled to controls: 0 for no effect and ±100 for the full control effect.

COCC(=O)N(c1c(C)cccc1C)N1CCOC1=O
inactive: Potency [1] | Potency [2] | Potency [3] | Potency [4] | Potency [5] | Potency [6] | outcome [7] | outcome [8] | outcome [9] | Potency [10] | Potency [11] | Potency [12] | Potency [13] | Potency [14] | Potency [15]

CCCCc1ccc(O)cc1
inactive: Potency [1] | Potency [2] | Potency [3] | Potency [4] | Potency [5] | Potency [6] | outcome [7] | outcome [8] | outcome [9] | Potency [10] | Potency [11] | Potency [12] | Potency [13] | Potency [14] | Potency [16] | Potency [15]

ClC(Br)Br
inactive: Potency [1] | Potency [2] | Potency [3] | Potency [4] | Potency [5] | Potency [6] | outcome [7] | outcome [8] | outcome [17] | outcome [9] | Potency [10] | Potency [11] | Potency [13] | Potency [14] | Potency [16] | Potency [15]

C=C(C)CN(CC)c1c([N+](=O)[O-])cc(C(F)(F)F)cc1[N+](=O)[O-]
inactive: Potency [1] | Potency [2] | Potency [3] | Potency [4] | Potency [5] | Potency [6] | outcome [7] | outcome [8] | outcome [17] | outcome [9] | Potency [10] | Potency [11] | Potency [13] | Potency [14] | Potency [15]
active: Potency [16] 27.3 µM

Cc1cccc(C#N)c1
inactive: Potency [1] | Potency [2] | Potency [3] | Potency [4] | Potency [5] | Potency [6] | outcome [7] | outcome [8] | outcome [17] | outcome [9] | Potency [10] | Potency [11] | Potency [12] | Potency [13] | Potency [14] | Potency [15]

CCCCC(=O)Cl
inactive: Potency [1] | Potency [2] | Potency [3] | Potency [4] | Potency [5] | Potency [6] | outcome [7] | outcome [8] | Potency [10] | Potency [11] | Potency [12] | Potency [13] | Potency [14] | Potency [16] | Potency [15]

O=C1CN=C(c2ccccc2)c2cc([N+](=O)[O-])ccc2N1
inactive: Potency [1] | Potency [2] | Potency [3] | Potency [4] | Potency [5] | Potency [6] | outcome [7] | outcome [8] | outcome [17] | Potency [10] | Potency [11] | Potency [12] | Potency [13] | Potency [14] | max activation [18] -2.6% | Potency [19] | Potency [20] | Potency [15]

CCS(=O)(=O)CCSP(=O)(OC)OC
inactive: Potency [1] | Potency [2] | Potency [3] | Potency [4] | Potency [5] | Potency [6] | outcome [7] | outcome [8] | Potency [10] | Potency [11] | Potency [13] | Potency [14] | Potency [16]

O=NN1CCCCC1
inactive: Potency [1] | Potency [2] | Potency [3] | Potency [4] | Potency [5] | Potency [6] | outcome [7] | outcome [8] | outcome [17] | outcome [9] | Potency [11] | Potency [12] | Potency [13] | Potency [14] | Potency [16] | Potency [15]

COc1cc(OC)nc(NC(=O)NS(=O)(=O)c2ncccc2C(=O)N(C)C)n1
inactive: Potency [1] | Potency [2] | Potency [3] | Potency [4] | Potency [5] | Potency [6] | outcome [7] | outcome [8] | outcome [17] | outcome [9] | Potency [10] | Potency [11] | Potency [12] | Potency [13] | Potency [14] | Potency [16] | Potency [15]

NC1=NC(=O)C(c2ccccc2)O1 (stereo unspecified)
inactive: Potency [1] | Potency [2] | Potency [3] | Potency [4] | Potency [5] | Potency [6] | outcome [7] | outcome [8] | outcome [17] | outcome [9] | Potency [10] | Potency [11] | Potency [12] | Potency [13] | Potency [14] | Potency [16] | max activation [18] -2.64% | Potency [19] | Potency [20] | Potency [15]

CCOP(=S)(Oc1cnc(C(C)(C)C)nc1)OC(C)C (stereo unspecified)
active: Potency [15] 39.9 µM
inactive: Potency [1] | Potency [2] | Potency [3] | Potency [4] | Potency [5] | Potency [6] | outcome [7] | outcome [8] | Potency [10] | Potency [11] | Potency [12] | Potency [13] | Potency [14]

CCCCN(CCCCO)N=O
inactive: Potency [1] | Potency [2] | Potency [3] | Potency [4] | Potency [5] | Potency [6] | outcome [7] | outcome [8] | outcome [17] | outcome [9] | Potency [10] | Potency [11] | Potency [12] | Potency [13] | Potency [14] | Potency [16] | Potency [15]

NC(=O)O
inactive: Potency [1] | Potency [2] | Potency [3] | Potency [4] | Potency [5] | Potency [6] | outcome [7] | outcome [8] | outcome [17] | outcome [9] | Potency [10] | Potency [11] | Potency [12] | Potency [13] | Potency [16] | Potency [15]

O=C(O)c1cccc(Cl)c1
inactive: Potency [1] | Potency [2] | Potency [3] | Potency [4] | Potency [5] | Potency [6] | outcome [7] | outcome [8] | outcome [9] | Potency [10] | Potency [11] | Potency [12] | Potency [13] | Potency [14] | Potency [16] | Potency [15]

CCN(CC)C(C)C(=O)c1ccccc1 (stereo unspecified)
inactive: Potency [1] | Potency [2] | Potency [3] | Potency [4] | Potency [5] | Potency [6] | outcome [7] | outcome [8] | outcome [17] | outcome [9] | Potency [10] | Potency [11] | Potency [12] | Potency [13] | Potency [14] | Potency [16] | max activation [18] -2.77% | Potency [19] | Potency [20] | Potency [15]
